# The panel holds about 83,000 compounds, 20% with a hit somewhere; the sample as a whole holds those more often.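 In brief: 96-well plates, 48 h treatment, single concentration, percent growth endpoint.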 Unmarked numbers belong to inactive results. Calls of active or inactive are those of the source. The calls were made as follows: active = growth percent below 10; inactive = the rest.
# Key:
# Experiment in all cases: NCI-60 one-dose screen, 48 h (100 = growth as untreated, 0 = no growth, -100 = all killed)
# RPMI-8226 leukemia = details: 10 µM unless noted
# OVCAR-8 ovarian = details: 10 µM unless noted
# OVCAR-5 ovarian = details: 10 µM unless noted
# OVCAR-4 ovarian = details: 10 µM unless noted
# SK-OV-3 ovarian = details: 10 µM unless noted
# OVCAR-3 ovarian = details: 10 µM unless noted
# HS 578T breast = details: 10 µM unless noted
# NCI/ADR-RES ovarian = details: 10 µM unless noted
# BT-549 breast = details: 10 µM unless noted
# MDA-MB-435 melanoma = details: 10 µM unless noted
# SW-620 colon = details: 10 µM unless noted
# MCF7 breast = details: 10 µM
# HCT-116 colon = details: 10 µM unless noted
# HCC-2998 colon = details: 10 µM unless noted
# KM12 colon = details: 10 µM unless noted
# IGROV1 ovarian = details: 10 µM unless noted
# T-47D breast = details: 10 µM unless noted
SMILES,growth (RPMI-8226 leukemia),growth (OVCAR-8 ovarian),growth (OVCAR-5 ovarian),growth (OVCAR-4 ovarian),growth (SK-OV-3 ovarian),growth (OVCAR-3 ovarian),growth (HS 578T breast),growth (NCI/ADR-RES ovarian),growth (BT-549 breast),growth (MDA-MB-435 melanoma),growth (SW-620 colon),growth (MCF7 breast),growth (HCT-116 colon),growth (HCC-2998 colon),growth (KM12 colon),growth (IGROV1 ovarian),growth (T-47D breast)
N#CC(C#N)=Cc1c(-c2ccccc2)[nH]c2ccccc12,-24.8% (active),32.4%,75.3%,65.7%,25.3%,-27.5% (active),-1.19% (active),16.2%,56%,7.52% (active),21.1%,15.7%,30.4%,50.7%,27.4%,,
CCOC(=O)C1=CN(C)C=C(C(=O)OCC)C1c1cc(Br)c(OCC)c(OC)c1,8.87% (active),56.8%,63.5%,54.9%,86.4%,64.9%,62.9%,73%,84.9%,15.6%,48.6%,,43.9%,-16.5% (active),48.4%,35.6%,
O=C(Nc1ccc(Cl)cc1F)c1cc(F)ccc1O,-23% (active),9.44% (active),27.8%,11.2%,-4.5% (active),9.51% (active),1.1% (active),7.19% (active),,0.146% (active),9.96% (active),3.15% (active),3.99% (active),11.7%,0.993% (active),17.5%,
COc1ccc(C2=C(c3cccc(OC)c3)C(=O)c3ccc(C)nc3C2=O)cc1,47.2%,42.3%,104%,-95.8% (active),,7.59% (active),52.5%,17.1%,57.5%,32.2%,23.6%,23.7%,11.2%,84.6%,28.6%,43%,-41.4% (active)
COC(=O)/C(CCC=C(C)C)=C1\[C@@H](OC(C)=O)C[C@@]2(C)[C@H]1CC(=O)[C@H]1[C@@]3(C)CC[C@H](NCc4ccccc4)[C@@H](C)[C@@H]3CC[C@@]12C,49.5%,92.4%,95%,80.7%,,89.2%,73.7%,88.3%,89.7%,91.2%,81.5%,82.2%,73%,66.6%,101%,73.4%,92.3%
N#C/C(=C\c1c(-c2ccccc2)[nH]c2ccccc12)S(=O)(=O)c1ccccc1,-43.1% (active),43.3%,75.1%,83%,30.5%,-27.9% (active),15.9%,7.91% (active),51.7%,7.27% (active),28.6%,14%,36.8%,57%,25.1%,,38.9%
CC(C)CCOc1ccc(-c2n[nH]c(C(F)(F)F)c2-c2cncc(C#N)c2)c(O)c1,-31.8% (active),12.5%,36.9%,20.5%,-7.94% (active),2.95% (active),18%,2.45% (active),6.56% (active),7.91% (active),14.3%,,2.41% (active),16.2%,7.94% (active),46.9%,
COc1ccccc1C(=O)/C=C/c1ccccc1,-2.98% (active),78.1%,101%,88.6%,90.3%,,,76.4%,77.5%,78.4%,67.4%,28.6%,37%,103%,55.2%,85.7%,81.4%
CCCCCCCCCCCCCCn1cc(C2=C(c3coc4ccc(OC)cc34)C(=O)NC2=O)c2ccccc21,122%,91.8%,93.8%,102%,,102%,98.5%,98.9%,91.1%,97.6%,89.2%,88.5%,78%,104%,98%,81.6%,96.2%
O=C(Cc1ccccc1)NC(c1ccc(Cl)cc1)c1c(O)ccc2ccccc12 (stereo not given),-20.8% (active),5.43% (active),45.7%,21.7%,36.1%,-22.9% (active),54.1%,9.15% (active),50%,6.36% (active),17.5%,8.18% (active),2.62% (active),24.8%,15.1%,,10.8%
